Reference: the supplement of paper PMC8728848
The sample as a whole holds a higher share of the strongest signals than the screen did.

Key:
Assay in all cases: glycan array binding signal (z-score within array); higher = stronger binding
Conditions in all cases: glycan notation: IUPAC condensed, linker removed
[1] = target: Fuc(a1-2)Gal(b1-3)[Fuc(a1-4)]GlcNAc(b1-2)Man(a1-3)[Fuc(a1-2)Gal(b1-3)[Fuc(a1-4)]GlcNAc(b1-2)Man(a1-3)]Man(b1-4)GlcNAc(b1-4)GlcNAc
Method in brief: (§1)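 The Consortium for Functional Glycomics database supplied 3228 glycan arrays, of which those lacking an available protein sequence were dropped. The binding signal, a within-array Z-score, was averaged across arrays of the same protein sequence and across linkers. Negative scores can be read as non-binding.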

Fuc(a1-2)Gal(b1-4)Glc = target: Fuc(a1-2)Gal(b1-4)Glc
Method in brief: as §1

[2] = target: Fuc(a1-2)Gal(b1-4)GlcNAc(b1-2)[Fuc(a1-2)Gal(b1-4)GlcNAc(b1-4)]Man(a1-3)[Fuc(a1-2)Gal(b1-4)GlcNAc(b1-2)Man(a1-6)]Man(b1-4)GlcNAc(b1-4)GlcNAc
Method in brief: as §1

[3] = target: Fuc(a1-2)Gal(b1-4)GlcNAc(b1-6)GalNAc
Method in brief: as §1

[4] = target: Fuc(a1-2)Gal(b1-4)[Fuc(a1-3)]GlcNAc(b1-2)Man(a1-3)[Fuc(a1-2)Gal(b1-4)[Fuc(a1-3)]GlcNAc(b1-2)Man(a1-6)]Man(b1-4)GlcNAc(b1-4)[Fuc(a1-6)]GlcNAc
Method in brief: as §1

[5] = target: Fuc(a1-2)[Gal(a1-3)]Gal(b1-3)GlcNAc(b1-2)Man(a1-3)[Fuc(a1-2)[Gal(a1-3)]Gal(b1-3)GlcNAc(b1-2)Man(a1-6)]Man(b1-4)GlcNAc(b1-4)GlcNAc
Method in brief: as §1

[6] = target: Fuc(a1-2)[Gal(a1-3)]Gal(b1-4)GlcNAc(b1-2)Man
Method in brief: as §1

Fuc(a1-3)GlcNAc = target: Fuc(a1-3)GlcNAc
Method in brief: as §1

[7] = target: Fuc(a1-3)[Gal3S(b1-4)]GlcNAc6S
Method in brief: as §1

Fuc(b1-3)GlcNAc = target: Fuc(b1-3)GlcNAc
Method in brief: as §1

[8] = target: Gal(a1-3)Gal(b1-4)GlcNAc(b1-2)Man(a1-3)[Gal(a1-3)Gal(b1-4)GlcNAc(b1-2)Man(a1-6)]Man(b1-4)GlcNAc(b1-4)GlcNAc
Method in brief: as §1

Gal(a1-3)GalNAc = target: Gal(a1-3)GalNAc
Method in brief: as §1

[9] = target: Gal(a1-4)Gal(b1-3)GlcNAc(b1-2)Man(a1-3)[Gal(a1-4)Gal(b1-3)GlcNAc(b1-2)Man(a1-6)]Man(b1-4)GlcNAc(b1-4)GlcNAc
Method in brief: as §1

Gal(a1-4)Gal(b1-4)GlcNAc = target: Gal(a1-4)Gal(b1-4)GlcNAc
Method in brief: as §1

[10] = target: Gal(a1-4)Gal(b1-4)GlcNAc(b1-2)Man(a1-3)[Gal(a1-4)Gal(b1-4)GlcNAc(b1-2)Man(a1-6)]Man(b1-4)GlcNAc(b1-4)GlcNAc
Method in brief: as §1

[11] = target: Gal(a1-4)Gal(b1-4)GlcNAc(b1-3)Gal(b1-4)Glc
Method in brief: as §1

Gal(a1-6)Glc = target: Gal(a1-6)Glc
Method in brief: as §1

Gal(b1-2)Gal = target: Gal(b1-2)Gal
Method in brief: as §1

Gal(b1-3)Gal(b1-4)GlcNAc = target: Gal(b1-3)Gal(b1-4)GlcNAc
Method in brief: as §1

[12] = target: Gal(b1-3)GalNAc(a1-3)[Fuc(a1-2)]Gal(b1-4)Glc
Method in brief: as §1

[13] = target: Gal(b1-3)GalNAc(a1-3)[Fuc(a1-2)]Gal(b1-4)GlcNAc
Method in brief: as §1

[14] = target: Gal(b1-3)GalNAc(b1-4)Gal(b1-4)Glc
Method in brief: as §1

[15] = target: Gal(b1-3)GlcNAc(b1-3)Gal(b1-4)GlcNAc(b1-6)[Gal(b1-3)GlcNAc(b1-3)]Gal(b1-4)Glc
Method in brief: as §1

[16] = target: Gal(b1-3)[Fuc(a1-4)]GlcNAc(b1-2)Man
Method in brief: as §1

Gal(b1-4)GlcNAc(b1-2)Man = target: Gal(b1-4)GlcNAc(b1-2)Man
Method in brief: as §1

[17] = target: Gal(b1-4)GlcNAc(b1-2)[Gal(b1-4)GlcNAc(b1-6)]Man(a1-6)[Gal(b1-4)GlcNAc(b1-2)Man(a1-3)]Man(b1-4)GlcNAc(b1-4)GlcNAc
Method in brief: as §1

[18] = target: Gal(b1-4)GlcNAc(b1-3)Gal(b1-3)GlcNAc
Method in brief: as §1

[19] = target: Gal(b1-4)GlcNAc(b1-3)Gal(b1-4)GlcNAc(b1-3)Gal(b1-4)GlcNAc(b1-3)Gal(b1-4)GlcNAc(b1-2)Man(a1-3)[Gal(b1-4)GlcNAc(b1-3)Gal(b1-4)GlcNAc(b1-3)Gal(b1-4)GlcNAc(b1-3)Gal(b1-4)GlcNAc(b1-2)Man(a1-6)]Man(b1-4)GlcNAc(b1-4)GlcNAc
Method in brief: as §1

Gal3S6S(b1-4)GlcNAc = target: Gal3S6S(b1-4)GlcNAc
Method in brief: as §1

[20] = target: GalNAc(b1-3)Gal(a1-4)Gal(b1-4)GlcNAc
Method in brief: as §1

GalNAc(b1-4)GlcNAc = target: GalNAc(b1-4)GlcNAc
Method in brief: as §1

GalNAc3S(b1-4)GlcNAc = target: GalNAc3S(b1-4)GlcNAc
Method in brief: as §1

Glc(a1-6)Glc(a1-6)Glc = target: Glc(a1-6)Glc(a1-6)Glc
Method in brief: as §1

[21] = target: GlcNAc(a1-4)Gal(b1-3)GlcNAc
Method in brief: as §1

[22] = target: GlcNAc(a1-4)Gal(b1-4)GalNAc
Method in brief: as §1

[23] = target: GlcNAc(b1-3)Gal(b1-4)GlcNAc(b1-3)Gal(b1-4)GlcNAc(b1-2)Man(a1-3)[GlcNAc(b1-3)Gal(b1-4)GlcNAc(b1-3)Gal(b1-4)GlcNAc(b1-2)Man(a1-6)]Man(b1-4)GlcNAc(b1-4)[Fuc(a1-6)]GlcNAc
Method in brief: as §1

GlcNAc(b1-3)Man = target: GlcNAc(b1-3)Man
Method in brief: as §1

[24] = target: GlcNAc(b1-4)Gal(b1-4)GlcNAc
Method in brief: as §1

[25] = target: Man(a1-3)[Man(a1-6)]Man(a1-6)[Man(a1-3)]Man
Method in brief: as §1

Man(b1-4)GlcNAc = target: Man(b1-4)GlcNAc
Method in brief: as §1

[26] = target: Neu5Ac(a2-3)Gal(b1-3)GlcNAc(b1-4)Gal(b1-4)Glc
Method in brief: as §1

[27] = target: Neu5Ac(a2-3)Gal(b1-4)GlcNAc(b1-2)[Neu5Ac(a2-3)Gal(b1-4)GlcNAc(b1-4)]Man(a1-3)[GlcNAc(b1-4)][Neu5Ac(a2-3)Gal(b1-4)GlcNAc(b1-4)Man(a1-6)]Man(b1-4)GlcNAc(b1-4)GlcNAc
Method in brief: as §1

[28] = target: Neu5Ac(a2-3)Gal(b1-4)GlcNAc(b1-3)Gal
Method in brief: as §1

[29] = target: Neu5Ac(a2-3)Gal(b1-4)GlcNAc6S
Method in brief: as §1

[30] = target: Neu5Ac(a2-3)Gal(b1-4)[Fuc(a1-3)]GlcNAc6S
Method in brief: as §1

[31] = target: Neu5Ac(a2-6)Gal(b1-4)GlcNAc(b1-2)Man(a1-3)Man(b1-4)GlcNAc(b1-4)GlcNAc
Method in brief: as §1

[32] = target: Neu5Ac(a2-6)Gal(b1-4)GlcNAc(b1-2)Man(a1-3)[Gal(b1-4)GlcNAc(b1-2)Man(a1-6)]Man(b1-4)GlcNAc(b1-4)GlcNAc
Method in brief: as §1

[33] = target: Neu5Ac(a2-6)Gal(b1-4)GlcNAc(b1-2)[Neu5Ac(a2-6)Gal(b1-4)GlcNAc(b1-4)]Man(a1-3)[GlcNAc(b1-4)][Neu5Ac(a2-6)Gal(b1-4)GlcNAc(b1-2)[Neu5Ac(a2-6)Gal(b1-4)GlcNAc(b1-6)]Man(a1-6)]Man(b1-4)GlcNAc(b1-4)GlcNAc
Method in brief: as §1

[34] = target: Neu5Ac(a2-6)Gal(b1-4)GlcNAc(b1-2)[Neu5Ac(a2-6)Gal(b1-4)GlcNAc(b1-6)]Man(a1-6)[Neu5Ac(a2-6)Gal(b1-4)GlcNAc(b1-2)Man(a1-3)][GlcNAc(b1-4)]Man(b1-4)GlcNAc(b1-4)GlcNAc
Method in brief: as §1

[35] = target: Neu5Ac(a2-6)Gal(b1-4)GlcNAc(b1-3)Gal(b1-4)GlcNAc(b1-6)[Gal(b1-3)]GalNAc
Method in brief: as §1

[36] = target: Neu5Ac(a2-8)Neu5Ac(a2-3)Gal(b1-4)Glc
Method in brief: as §1

[37] = target: Neu5Gc(a2-3)Gal(b1-3)[Fuc(a1-4)]GlcNAc
Method in brief: as §1

[38] = target: Neu5Gc(a2-3)Gal(b1-4)GlcNAc(b1-3)Gal(b1-4)GlcNAc(b1-2)Man(a1-3)[Neu5Gc(a2-3)Gal(b1-4)GlcNAc(b1-3)Gal(b1-4)GlcNAc(b1-2)Man(a1-6)]Man(b1-4)GlcNAc(b1-4)GlcNAc
Method in brief: as §1

Neu5Gc(a2-6)GalNAc = target: Neu5Gc(a2-6)GalNAc
Method in brief: as §1

B1: Epa6 (Candida glabrata), Q6DTM7_CANGB (protein)
chain: MGSSHHHHHHSSGLVPRGSHMKDDYSSSLSNNNLGWTDPTEFPLGCSPNVTTPKNGLSMELYSYDYLKSGSNPCWDAAYLDPNYPRTGYKSHRLLAKVENVAGNINFYYHAPMGCTSLFDTLPQAYNYRTPLTMTNFTMLLYGYFKPKVTGYHTFTISADDLLFVNFGAGNAFDCCKRESSADDFGNYQAYAVWGSQTAKDDLTVHLDAGLYYPIRIFFNNRDNDGALSLTLKTESDPNPVIDFSDYFYSFDDTKDGCPGLVSYDTS
glycan array binding signal (z-score) [1]: -0.229
glycan array binding signal (z-score) (Fuc(a1-2)Gal(b1-4)Glc): -0.123
glycan array binding signal (z-score) [2]: -0.318
glycan array binding signal (z-score) [3]: -0.062
glycan array binding signal (z-score) [4]: -0.257
glycan array binding signal (z-score) [5]: 0.454
glycan array binding signal (z-score) [6]: 0.197
glycan array binding signal (z-score) (Fuc(a1-3)GlcNAc): -0.304
glycan array binding signal (z-score) [7]: -0.263
glycan array binding signal (z-score) (Fuc(b1-3)GlcNAc): -0.331
glycan array binding signal (z-score) [8]: 3.7
glycan array binding signal (z-score) (Gal(a1-3)GalNAc): 4.17
glycan array binding signal (z-score) [9]: 6.23
glycan array binding signal (z-score) (Gal(a1-4)Gal(b1-4)GlcNAc): 4.65
glycan array binding signal (z-score) [10]: 4.02
glycan array binding signal (z-score) [11]: 4.42
glycan array binding signal (z-score) (Gal(a1-6)Glc): 8.63
glycan array binding signal (z-score) (Gal(b1-2)Gal): 6.14
glycan array binding signal (z-score) (Gal(b1-3)Gal(b1-4)GlcNAc): 10
glycan array binding signal (z-score) [12]: 4.95
glycan array binding signal (z-score) [13]: 5.98
glycan array binding signal (z-score) [14]: 3.9
glycan array binding signal (z-score) [15]: 0.257
glycan array binding signal (z-score) [16]: -0.112
glycan array binding signal (z-score) (Gal(b1-4)GlcNAc(b1-2)Man): -0.283
glycan array binding signal (z-score) [17]: -0.198
glycan array binding signal (z-score) [18]: -0.26
glycan array binding signal (z-score) [19]: 0.07
glycan array binding signal (z-score) (Gal3S6S(b1-4)GlcNAc): -0.306
glycan array binding signal (z-score) [20]: -0.126
glycan array binding signal (z-score) (GalNAc(b1-4)GlcNAc): -0.234
glycan array binding signal (z-score) (GalNAc3S(b1-4)GlcNAc): -0.313
glycan array binding signal (z-score) (Glc(a1-6)Glc(a1-6)Glc): -0.312
glycan array binding signal (z-score) [21]: -0.306
glycan array binding signal (z-score) [22]: -0.297
glycan array binding signal (z-score) [23]: -0.255
glycan array binding signal (z-score) (GlcNAc(b1-3)Man): -0.263
glycan array binding signal (z-score) [24]: -0.357
glycan array binding signal (z-score) [25]: -0.281
glycan array binding signal (z-score) (Man(b1-4)GlcNAc): -0.332
glycan array binding signal (z-score) [26]: -0.269
glycan array binding signal (z-score) [27]: -0.343
glycan array binding signal (z-score) [28]: -0.336
glycan array binding signal (z-score) [29]: -0.347
glycan array binding signal (z-score) [30]: -0.347
glycan array binding signal (z-score) [31]: -0.325
glycan array binding signal (z-score) [32]: -0.301
glycan array binding signal (z-score) [33]: -0.311
glycan array binding signal (z-score) [34]: -0.33
glycan array binding signal (z-score) [35]: 0.25
glycan array binding signal (z-score) [36]: -0.347
glycan array binding signal (z-score) [37]: -0.331
glycan array binding signal (z-score) [38]: -0.311
glycan array binding signal (z-score) (Neu5Gc(a2-6)GalNAc): -0.311
